Screening results from PubChem BioAssay.
Only some compounds are listed: those with a hit (about 4% of all), similar ones and a draw of the others.
tim23-1 inh = growth inhibitors of tim23-1 mutant yeast, primary screen, luminescence, uHTS; S. cerevisiae tim23-1 growth, BacTiter-Glo luminescence, 24 h; inhibition, % at 20 µM; 1.3% of 330,000 active; AID 463212, 2010;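 active = growth inhibition of the mutant yeast at or above 50%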;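 note: temperature-sensitive mutant grown at 25 °C; plate controls were DMSO-treated mutant yeast for no effect and medium wells lacking yeast for full effect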
TIM10 inh = growth inhibitors of isogenic TIM10 control yeast, primary screen, counter-screen for tim10-1 yeast inhibitor project, luminescence, uHTS. 1.4% of 330,000 active. S. cerevisiae TIM10 strain growth, BacTiter-Glo luminescence, 24 h. AID 463195, 2010. inhibition, % at 10 µM;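 active = inhibition of 40% or more at the single tested concentration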;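 note: wild-type TIM10 isogenic control strain grown at permissive 25 °C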
tim10-1 inh = growth inhibitors of tim10-1 mutant yeast, primary screen, luminescence, uHTS. 2.2% of 330,000 active. inhibition, % at 20 µM. AID 463190, 2010. S. cerevisiae tim10-1 ts strain growth, BacTiter-Glo, 24 h;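 active = inhibition of at least 40%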;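 note: mutant grown at 25 °C; 0% = DMSO wells with yeast and 100% = wells holding no yeast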
NALP1 inh = NALP1 inflammasome inhibitors in reconstituted yeast, colorimetric, S. cerevisiae, triplicate retest; S. cerevisiae NALP1/ASC/caspase-1 growth, X-gal OD620, 72 h; inhibition, % at 10 µM; 0.61% of 280,000 active; in the data active = inhibition mostly above about 24%, no sharp cut-off; inactive = mostly below about 32%
NLRP3 yeast inh = NALP3 inflammasome inhibitors in reconstituted yeast, primary screen, luminescence, uHTS | 0.39% of 330,000 active | inhibition, % at 10 µM | AID 2825, 2010 | Yeast reconstituted NLRP3/ASC/caspase-1, beta-gal luminescence, 24 h;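 active = inhibition of 50% or more; inactive = inhibition below 50%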;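 note: plate controls were induced DMSO wells for no effect and uninduced yeast grown without galactose for full effect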
NALP3 confirm = NALP3 inhibitors retested in yeast, confirmation, luminescence, single concentration. shares compounds with NLRP3 yeast inh. yeast expressing human NALP3. inhibition, % at 10 µM. 81% of 1,300 active; in the data active = inhibition above about 48%
Casp1 ASC ctr = CASP1-PYCARD signaling inhibition in yeast, confirmatory test, counterassay for NLRP3 inhibitor program, one-dose; inhibition, % at 10 µM; shares compounds with NLRP3 yeast inh; AID 488784, 2010; yeast expressing Caspase-1-ASC, luminescence counter screen; 66% of 1,000 active
NALP3 retest = NALP3 inhibitors in yeast, repeat test, confirmation, luminescence, single concentration, retest; inhibition, % at 10 µM; 53% of 1,000 active; shares compounds with NLRP3 yeast inh; yeast expressing human NALP3, luminescence read-out; AID 488794, 2010
tim10-1 conf = growth inhibitors of tim10-1 mutant yeast, confirmation, single concentration, luminescence, S. cerevisiae; shares compounds with tim10-1 inh; inhibition, % at 20 µM; 56% of 7,400 active; S. cerevisiae tim10-1 ts strain growth, BacTiter-Glo, 24 h;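 active = inhibition of yeast growth at or above a set limit in either of two repeat tests at 20 µM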;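 note: tim10-1 mutant grown at permissive 25 °C to find synthetic lethal compounds; 0% = DMSO yeast wells and 100% = medium wells without yeast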
tim10 confirm = growth inhibitors of wild-type TIM10 yeast, confirmation, counter-screen for tim10-1 synthetic lethality project, single concentration, luminescence, S. cerevisiae | shares compounds with TIM10 inh | S. cerevisiae tim10 strain growth, BacTiter-Glo luminescence, 24 h | inhibition, % at 10 µM | 63% of 4,600 active | AID 463215, 2010;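 active = inhibition of yeast growth at or above a set limit in either of two replicates at 10 µM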;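 note: this counterscreen used the strain with wild-type TIM10; 0% = yeast with DMSO and 100% = medium wells lacking yeast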
tim23-1 conf = tim23-1 mutant yeast growth inhibitors, confirmation, luminescence, single concentration; shares compounds with tim23-1 inh; S. cerevisiae tim23-1 growth, BacTiter-Glo luminescence, 24 h; inhibition, % at 20 µM; 83% of 4,400 active; AID 463218, 2010;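 active = inhibition above about 39% in either of two replicate wells at 20 µM, limit read from the data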;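 note: temperature-sensitive tim23-1 mutant grown at 25 °C; 0% = DMSO wells with yeast and 100% = medium wells without yeast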
* = called active by the depositor; · = no result given. Cut-off read from the data, not from the text of the source, unless noted: active = inhibition above about 50%; inactive = the rest.

SMILES | tim23-1 inh | TIM10 inh | tim10-1 inh | NALP1 inh | NLRP3 yeast inh | NALP3 confirm | Casp1 ASC ctr | NALP3 retest | tim23-1 conf | others
COc1cccc(C(=O)OCCN2CCOCC2)c1 | 2 | 8 | 4 | -12 | 8 | · | · | · | ·
Cc1cc([N+](=O)[O-])cc(/C=N\NC(=O)C2COc3ccccc3O2)c1O (centres undefined) | 67* | 45* | 14 | -19 | 51* | 70* | 78* | 69* | 70* | tim10 confirm=36*
C=CCn1c(Cc2ccccc2)n[nH]c1=S | 2 | 14 | 12 | -3 | 1 | · | · | · | ·
O=C(Nc1ccc(F)c(Cl)c1)c1ccccc1 | 64* | 34 | 14 | · | 61* | 82* | 70* | 63* | 67*
COc1ccc(-c2nc3ccccc3[nH]2)cc1 | 63* | 36 | -2 | 10 | 55* | 62* | 57* | 66* | 57*
CCN(CC)c1ccc2nc3ccc(N)cc3[n+](-c3ccccc3)c2c1 | 59* | 36 | 57* | · | 51* | 51* | 39 | 52* | 57* | tim10-1 conf=43*
COc1ccc(NC(=O)CON=CC(=O)Nc2ccc(C)cc2)c(OC)c1 | -3 | -2 | -3 | · | 18 | · | · | · | ·
CN(CC(=O)Nc1ccccc1Cl)CC(=O)N(C)c1c(N)n(Cc2ccccc2)c(=O)[nH]c1=O | 15 | 1 | 13 | · | 10 | · | · | · | ·
COC(=O)c1sccc1NC(=S)N1C(C)CCCC1C (centres undefined) | 37 | 19 | 15 | 17 | 19 | · | · | · | ·
O=C(Nc1ccc2oc(-c3ccccc3)nc2c1)c1ccco1 | 51* | 64* | 39 | 75 | 77* | 17 | · | · | 79* | tim10 confirm=-3
Cc1cc(C)n2nc(C)c(-c3ccccc3)c2n1 | 15 | 1 | 16 | · | 3 | · | · | · | ·
O=C(Cc1cccc2ccccc12)NN1C(=O)/C(=C\c2cccnc2)SC1=S | 3 | 1 | 6 | · | -13 | · | · | · | ·
CC1(C)CC(=O)C=C(c2ccc(-c3ccccc3)cc2)C1 | 19 | 14 | 16 | · | 9 | · | · | · | ·
O=C(Nc1scc(-c2ccc(Br)cc2)c1C(=O)O)c1ccccc1F | 88* | 74* | 74* | · | 82* | 91* | · | · | 89* | tim10-1 conf=82*;tim10 confirm=91*
CC(=O)N1CCN(C2=NC(=O)/C(=C/c3ccc(OS(=O)(=O)c4ccccc4)cc3)S2)CC1 | 13 | 7 | 17 | 8 | 11 | · | · | · | ·
COc1ccc(NC(=O)C#Cc2ccccc2)cc1 | 51* | 24 | -26 | -10 | 67* | 76* | 48 | 62* | 55*
O=C(N/N=C/c1ccccc1)c1c(O)c2ccccc2[nH]c1=O | 73* | 11 | -31 | 7 | 55* | 65* | · | · | 10
COC(=O)c1ccsc1NC(=O)CN1CCN(c2ncccn2)CC1 | 9 | -2 | 5 | 3 | 19 | · | · | · | ·
CC(C)(C)NC(=O)Nc1nnc(SCC(=O)NC2CCCCC2)s1 | 14 | 2 | 17 | · | 23 | · | · | · | ·
Cc1ccc2c(c1)C(=O)N1[C@H]3c4ccccc4OC[C@@H]3[C@H](c3ccccc3)[C@]1(C)C(=O)N2 | 57* | 15 | 14 | · | 70* | 83* | 84* | 73* | 60*
COc1ccc(C(=O)On2c(-c3ccc(Br)cc3)nc3ccccc3c2=O)cc1 | 61* | 74* | 57* | 35 | 62* | 86* | 57* | 68* | 79* | tim10-1 conf=52*;tim10 confirm=74*
COc1ccc2c(c1)C(=O)N1[C@H]3c4cc(C)ccc4OC[C@@H]3[C@H](c3ccccc3)[C@]1(C)C(=O)N2 | -10 | -9 | 29 | · | 0 | · | · | · | ·
Cn1c(N2CCCC2)nc2c1c(=O)n(Cc1ccc(Cl)cc1)c(=O)n2C | 53* | 56* | 55* | 20 | 74* | 33 | · | · | 60* | tim10-1 conf=40*;tim10 confirm=35*
COc1ccc(C(c2c(C)[nH]n(-c3ccccc3)c2=O)c2c(C)[nH]n(-c3ccccc3)c2=O)cc1OC | 36 | 22 | 37 | 24 | -9 | · | · | · | ·
Cc1ccc(-c2csc(NC(=O)c3ccccc3F)c2C(=O)O)cc1 | 83* | 74* | 79* | 4 | 71* | 86* | 76* | 64* | 88* | tim10-1 conf=79*;tim10 confirm=84*
SMILES | tim23-1 inh | TIM10 inh | tim10-1 inh | NALP1 inh | NLRP3 yeast inh | NALP3 confirm | Casp1 ASC ctr | NALP3 retest | tim23-1 conf | others
O=C(O)c1ccc(N=N/C(=N\Nc2ccc(C(=O)O)cc2)c2ccccc2)cc1 | 25 | 10 | 5 | · | 33 | · | · | · | ·
Cc1ccc(C(=O)Oc2cc(N)n(S(=O)(=O)c3ccc(C)cc3)n2)cc1 | 35 | 14 | 38 | -5 | 5 | · | · | · | ·
CCCOc1ccc(NCC(=O)Nc2ccc(C)cc2C)cc1 | 13 | -2 | 36 | -14 | 10 | · | · | · | ·
Nn1c(SCC(=O)N2CCCC2=O)nnc1-c1cccs1 | -9 | -3 | -23 | · | 10 | · | · | · | ·
CC(C)(C)c1ccc(C(=O)N/N=C/c2cccc(Cl)c2)cc1 | 66* | 63* | 37 | 27 | 54* | 71* | 54* | 41 | 77* | tim10 confirm=52*
C[C@@]12C(=O)Nc3ccc(Br)cc3C(=O)N1[C@H]1c3ccccc3OC[C@@H]1[C@@H]2c1ccccc1 | 61* | 20 | 2 | · | 88* | 89* | 90* | 74* | 57*
O=S(=O)(c1ccc(Cl)cc1)N1CCN(c2ncnc3sccc23)CC1 | 58* | 9 | -1 | · | 50* | 52* | 44 | 37 | 31
CCOC(=O)c1sc(=NC(=O)c2ccccc2)n(C)c1C | 54* | 71* | 24 | 3 | 63* | 75* | · | · | 74* | tim10 confirm=62*
COc1ccc(-c2ccc(CCC(=O)O)n2CC(=O)Nc2ccccc2C)cc1 | 11 | -7 | 19 | 18 | 14 | · | · | · | ·
